Reference: article PMC7862700, “An all-to-all approach to the identification of sequence-specific readers for epigenetic DNA modifications on cytosine”

Each sequence was assayed against T1, FLI1 (Homo sapiens, UniProt Q01543 1-452) (assay: DAPPL (digital affinity profiling via proximity ligation, sequencing); 10 mM Tris-HCl pH 7.5, 50 mM NaCl, 1 mM DTT, 4% glycerol, room temperature, 30 min; GST-TFs on glutathione beads, 16-mer random dsDNA library, 0.1% formaldehyde crosslink after washing; high values mean tight binding). Details: protein: recombinant; tags: N-terminal GST; dsDNA, one strand shown.
T1 sequence: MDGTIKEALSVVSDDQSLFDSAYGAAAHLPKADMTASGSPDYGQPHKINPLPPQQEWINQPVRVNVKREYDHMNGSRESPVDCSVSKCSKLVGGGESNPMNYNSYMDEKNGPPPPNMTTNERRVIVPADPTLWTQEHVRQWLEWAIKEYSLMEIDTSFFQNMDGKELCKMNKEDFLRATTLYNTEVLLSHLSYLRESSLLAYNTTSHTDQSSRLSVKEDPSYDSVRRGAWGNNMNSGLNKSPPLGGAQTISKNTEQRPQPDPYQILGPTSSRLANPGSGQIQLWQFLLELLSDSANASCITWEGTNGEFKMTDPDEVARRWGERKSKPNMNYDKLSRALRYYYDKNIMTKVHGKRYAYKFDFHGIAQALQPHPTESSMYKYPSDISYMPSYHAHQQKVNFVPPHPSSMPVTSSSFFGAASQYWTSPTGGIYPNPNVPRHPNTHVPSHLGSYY
Method in brief: (§1)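 Yeast served to express human transcription factors as GST fusions, which were then captured on glutathione beads and labelled with DNA barcodes. Pooled with a tag-only sample, they were incubated with 200 nmole of a 16-mer random double-stranded DNA library for 30 min at room temperature in Tris/NaCl/DTT/glycerol buffer, washed, crosslinked with 0.1% formaldehyde, ligated by proximity, amplified by PCR and sequenced. Dividing each hexamer's read frequency for a factor by its frequency for the tag-only sample gives the binding signal.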

Sequence | binding signal
TGGACC | 1.11 fold enrichment (6-mer frequency, TF over GST control)
TGCTGC | 1.15 fold enrichment (6-mer frequency, TF over GST control)
CCACAC | 1.07 fold enrichment (6-mer frequency, TF over GST control)
CGGCCT | 1.22 fold enrichment (6-mer frequency, TF over GST control)
GCCCAC | 1.09 fold enrichment (6-mer frequency, TF over GST control)
TTGGTC | 1.16 fold enrichment (6-mer frequency, TF over GST control)
CATCCA | 1.01 fold enrichment (6-mer frequency, TF over GST control)
TTGCCG | 1.2 fold enrichment (6-mer frequency, TF over GST control)
TGGTCA | 1.11 fold enrichment (6-mer frequency, TF over GST control)
AGCAAC | 1 fold enrichment (6-mer frequency, TF over GST control)
AAAGCG | 1.01 fold enrichment (6-mer frequency, TF over GST control)
GGGTTC | 1.06 fold enrichment (6-mer frequency, TF over GST control)
CATACG | 1.05 fold enrichment (6-mer frequency, TF over GST control)
CCGATG | 1.07 fold enrichment (6-mer frequency, TF over GST control)
ATGCCG | 1.12 fold enrichment (6-mer frequency, TF over GST control)
CCACCT | 1.16 fold enrichment (6-mer frequency, TF over GST control)
GCGCGC | 1 fold enrichment (6-mer frequency, TF over GST control)
CGCCCG | 1.28 fold enrichment (6-mer frequency, TF over GST control)
TCAACA | 1.06 fold enrichment (6-mer frequency, TF over GST control)

Sequence | binding signal
ACCACA | 1.05 fold enrichment (6-mer frequency, TF over GST control)
GTCCCA | 1.03 fold enrichment (6-mer frequency, TF over GST control)
TGGTGC | 1.12 fold enrichment (6-mer frequency, TF over GST control)
ACATGG | 1.17 fold enrichment (6-mer frequency, TF over GST control)
GTCTTG | 1.02 fold enrichment (6-mer frequency, TF over GST control)
ATGGTG | 1.17 fold enrichment (6-mer frequency, TF over GST control)
ACCACC | 1.1 fold enrichment (6-mer frequency, TF over GST control)
TGCCAA | 1.07 fold enrichment (6-mer frequency, TF over GST control)
GCTGCC | 1.13 fold enrichment (6-mer frequency, TF over GST control)
GCCCCA | 1.06 fold enrichment (6-mer frequency, TF over GST control)
CCGCTG | 1.13 fold enrichment (6-mer frequency, TF over GST control)
ACGTTG | 1.14 fold enrichment (6-mer frequency, TF over GST control)
CCATGC | 1.04 fold enrichment (6-mer frequency, TF over GST control)
GTTGAT | 1.04 fold enrichment (6-mer frequency, TF over GST control)
AAGGGT | 1 fold enrichment (6-mer frequency, TF over GST control)
GTCTAC | 1.09 fold enrichment (6-mer frequency, TF over GST control)
CATCGC | 1.08 fold enrichment (6-mer frequency, TF over GST control)
AAGGCA | 1.02 fold enrichment (6-mer frequency, TF over GST control)
GGTTTT | 1.22 fold enrichment (6-mer frequency, TF over GST control)

These sequences were tested against T2, ELK1 (Homo sapiens, UniProt P19419 1-428) in the same assay as above. Details: protein: recombinant; tags: N-terminal GST; dsDNA, one strand shown.
T2 sequence: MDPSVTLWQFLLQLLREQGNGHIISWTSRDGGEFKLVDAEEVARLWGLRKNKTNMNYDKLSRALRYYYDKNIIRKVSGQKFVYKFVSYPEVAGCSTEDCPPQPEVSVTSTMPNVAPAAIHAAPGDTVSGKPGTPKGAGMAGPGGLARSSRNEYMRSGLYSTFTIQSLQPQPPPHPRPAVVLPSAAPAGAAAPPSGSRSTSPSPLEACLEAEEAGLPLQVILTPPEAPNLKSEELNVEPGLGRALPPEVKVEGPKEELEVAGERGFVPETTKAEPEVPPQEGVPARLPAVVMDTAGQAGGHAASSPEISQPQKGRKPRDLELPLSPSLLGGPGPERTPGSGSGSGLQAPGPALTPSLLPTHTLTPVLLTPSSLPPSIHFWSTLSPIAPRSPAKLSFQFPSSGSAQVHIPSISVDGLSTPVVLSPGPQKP
Method in brief: as §1

Sequence | binding signal
TGGACC | 1.03 fold enrichment (6-mer frequency, TF over GST control)
TGCTGC | 1.15 fold enrichment (6-mer frequency, TF over GST control)
CCACAC | 1.07 fold enrichment (6-mer frequency, TF over GST control)
CGGCCT | 1.15 fold enrichment (6-mer frequency, TF over GST control)
GCCCAC | 1.18 fold enrichment (6-mer frequency, TF over GST control)
TTGGTC | 1.17 fold enrichment (6-mer frequency, TF over GST control)
CATCCA | 1.06 fold enrichment (6-mer frequency, TF over GST control)
TTGCCG | 1.14 fold enrichment (6-mer frequency, TF over GST control)
TGGTCA | 1 fold enrichment (6-mer frequency, TF over GST control)
AGCAAC | 1.03 fold enrichment (6-mer frequency, TF over GST control)
GGGTTC | 1.02 fold enrichment (6-mer frequency, TF over GST control)
CATACG | 1.01 fold enrichment (6-mer frequency, TF over GST control)
CCGATG | 1.1 fold enrichment (6-mer frequency, TF over GST control)
ATGCCG | 1.13 fold enrichment (6-mer frequency, TF over GST control)
CCACCT | 1.12 fold enrichment (6-mer frequency, TF over GST control)
GCGCGC | 1.11 fold enrichment (6-mer frequency, TF over GST control)
CGCCCG | 1.2 fold enrichment (6-mer frequency, TF over GST control)
TCAACA | 1.13 fold enrichment (6-mer frequency, TF over GST control)

Sequence | binding signal
ACCACA | 1.1 fold enrichment (6-mer frequency, TF over GST control)
GTCCCA | 1.14 fold enrichment (6-mer frequency, TF over GST control)
TGGTGC | 1.14 fold enrichment (6-mer frequency, TF over GST control)
ACATGG | 1.13 fold enrichment (6-mer frequency, TF over GST control)
GTCTTG | 1.02 fold enrichment (6-mer frequency, TF over GST control)
ATGGTG | 1.27 fold enrichment (6-mer frequency, TF over GST control)
ACCACC | 1.08 fold enrichment (6-mer frequency, TF over GST control)
TGCCAA | 1.11 fold enrichment (6-mer frequency, TF over GST control)
GCTGCC | 1.08 fold enrichment (6-mer frequency, TF over GST control)
GCCCCA | 1.04 fold enrichment (6-mer frequency, TF over GST control)
CCGCTG | 1.03 fold enrichment (6-mer frequency, TF over GST control)
ACGTTG | 1.11 fold enrichment (6-mer frequency, TF over GST control)
CCATGC | 1.1 fold enrichment (6-mer frequency, TF over GST control)
GTTGAT | 1.12 fold enrichment (6-mer frequency, TF over GST control)
AAGGGT | 1.01 fold enrichment (6-mer frequency, TF over GST control)
GTCTAC | 1.08 fold enrichment (6-mer frequency, TF over GST control)
CATCGC | 1.13 fold enrichment (6-mer frequency, TF over GST control)
AAGGCA | 1.05 fold enrichment (6-mer frequency, TF over GST control)

What follows are sequences tested against T3, GABPA (Homo sapiens, UniProt Q06546 1-454) in the same assay as above. Details: protein: recombinant; tags: N-terminal GST; dsDNA, one strand shown.
T3 sequence: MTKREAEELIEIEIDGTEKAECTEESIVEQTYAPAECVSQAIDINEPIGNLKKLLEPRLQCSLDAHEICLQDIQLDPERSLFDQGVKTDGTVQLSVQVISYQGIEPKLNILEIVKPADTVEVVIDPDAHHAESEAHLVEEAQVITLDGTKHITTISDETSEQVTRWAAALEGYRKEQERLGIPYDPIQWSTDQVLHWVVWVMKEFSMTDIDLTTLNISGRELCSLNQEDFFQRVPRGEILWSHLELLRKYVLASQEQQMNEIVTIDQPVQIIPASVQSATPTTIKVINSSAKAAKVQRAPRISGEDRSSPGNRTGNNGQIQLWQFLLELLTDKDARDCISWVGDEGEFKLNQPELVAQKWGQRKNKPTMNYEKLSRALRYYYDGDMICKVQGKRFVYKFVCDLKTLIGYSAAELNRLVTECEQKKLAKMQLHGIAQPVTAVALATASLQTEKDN
Method in brief: as §1

Sequence | binding signal
TGGACC | 1.09 fold enrichment (6-mer frequency, TF over GST control)
TGCTGC | 1.16 fold enrichment (6-mer frequency, TF over GST control)
CCACAC | 1.1 fold enrichment (6-mer frequency, TF over GST control)
CGGCCT | 1.16 fold enrichment (6-mer frequency, TF over GST control)
GCCCAC | 1.06 fold enrichment (6-mer frequency, TF over GST control)
TTGGTC | 1.11 fold enrichment (6-mer frequency, TF over GST control)
TTGCCG | 1.16 fold enrichment (6-mer frequency, TF over GST control)
TGGTCA | 1.17 fold enrichment (6-mer frequency, TF over GST control)
AGCAAC | 1.06 fold enrichment (6-mer frequency, TF over GST control)
AAAGCG | 1.03 fold enrichment (6-mer frequency, TF over GST control)
GGGTTC | 1.01 fold enrichment (6-mer frequency, TF over GST control)
CATACG | 1.03 fold enrichment (6-mer frequency, TF over GST control)
CCGATG | 1.18 fold enrichment (6-mer frequency, TF over GST control)
ATGCCG | 1.09 fold enrichment (6-mer frequency, TF over GST control)
CCACCT | 1.1 fold enrichment (6-mer frequency, TF over GST control)
GCGCGC | 1.05 fold enrichment (6-mer frequency, TF over GST control)

Sequence | binding signal
CGCCCG | 1.07 fold enrichment (6-mer frequency, TF over GST control)
TCAACA | 1.11 fold enrichment (6-mer frequency, TF over GST control)
GTCCCA | 1.11 fold enrichment (6-mer frequency, TF over GST control)
TGGTGC | 1.1 fold enrichment (6-mer frequency, TF over GST control)
ACATGG | 1.15 fold enrichment (6-mer frequency, TF over GST control)
GTCTTG | 1.11 fold enrichment (6-mer frequency, TF over GST control)
ATGGTG | 1.1 fold enrichment (6-mer frequency, TF over GST control)
ACCACC | 1.14 fold enrichment (6-mer frequency, TF over GST control)
TGCCAA | 1.06 fold enrichment (6-mer frequency, TF over GST control)
GCTGCC | 1.18 fold enrichment (6-mer frequency, TF over GST control)
CCGCTG | 1.02 fold enrichment (6-mer frequency, TF over GST control)
ACGTTG | 1.05 fold enrichment (6-mer frequency, TF over GST control)
CCATGC | 1.09 fold enrichment (6-mer frequency, TF over GST control)
GTTGAT | 1.12 fold enrichment (6-mer frequency, TF over GST control)
AAGGGT | 1.01 fold enrichment (6-mer frequency, TF over GST control)
